Assay outcomes as filed in PubChem BioAssay.
L3MBTL1 inh = blocks human L3MBTL1; Q9Y468; AlphaScreen L3MBTL1–H3K9me1 peptide binding; Potency, µM (doses to about 57.1 µM), without a hit: at the top dose activity, negative = inhibition, actives largely listed as inhibitors; 0.66% of 230,000 active; further: on the % scale 0 is the no-effect control and ±100 the full control effect; nearly all actives have a fitted effect of over 60% in size
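AlphaScreen proximity signal between nickel-chelate acceptor and streptavidin donor beads (final 10 ug/mL) reports binding of 50 nM L3MBTL1 to 75 nM biotin-H3 K9me1 peptide; complex incubated with compounds 30 min at room temperature; cefsulodin titration as control.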
GLS inh = glutaminase GLS (human) inhibition. 0.21% of 410,000 active. GLS enzymatic activity, qHTS titration. Potency, µM (series often up to 45.5 µM), for the others: at the top dose activity change, negative = inhibition, actives largely listed as inhibitors. O94925; further: on the % scale 0 is the no-effect control and ±100 the full control effect
Target sequence (O94925 whole entry, looked up): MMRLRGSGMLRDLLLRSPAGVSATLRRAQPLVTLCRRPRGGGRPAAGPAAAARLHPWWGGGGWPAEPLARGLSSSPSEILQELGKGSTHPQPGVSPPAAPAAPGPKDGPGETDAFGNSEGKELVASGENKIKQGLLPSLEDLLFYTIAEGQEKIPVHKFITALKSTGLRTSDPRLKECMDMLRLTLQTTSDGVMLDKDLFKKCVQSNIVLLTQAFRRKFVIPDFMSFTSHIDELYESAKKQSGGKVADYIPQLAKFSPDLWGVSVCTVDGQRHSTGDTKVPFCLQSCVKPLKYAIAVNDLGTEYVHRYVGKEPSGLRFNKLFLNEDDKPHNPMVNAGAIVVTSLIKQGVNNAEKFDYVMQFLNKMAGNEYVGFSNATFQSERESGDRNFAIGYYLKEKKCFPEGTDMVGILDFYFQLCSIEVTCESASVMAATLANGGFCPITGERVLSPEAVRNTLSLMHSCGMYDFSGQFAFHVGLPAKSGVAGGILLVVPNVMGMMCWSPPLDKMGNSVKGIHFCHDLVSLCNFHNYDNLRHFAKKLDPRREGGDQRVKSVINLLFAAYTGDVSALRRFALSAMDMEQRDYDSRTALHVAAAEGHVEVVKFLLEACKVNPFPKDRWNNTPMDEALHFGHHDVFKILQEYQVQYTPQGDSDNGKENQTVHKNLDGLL
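Compounds were pin-transferred onto hKGA, after which L-glutamine (1 mM solution) and a detection mix of glutamate oxidase, HRP and Amplex Red were added. Initial and 30 min RT fluorescence reads were collected.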
JMJD2A Tudor inh = blocks the human JMJD2A Tudor domain; O75164; AlphaScreen JMJD2A-Tudor / H3K4me3 peptide binding; Potency, µM (highest dose often 114 µM), inactives show top-dose activity change, negative = inhibition, usual class: inhibitors; 4.4% of 390,000 active; AID 504339; further: on the % scale 0 is the no-effect control and ±100 the full control effect; nearly all actives have a fitted effect of over 50% in size
BAZ2B inh = BAZ2B (human) inhibition; AlphaScreen BAZ2B-H3K14Ac peptide displacement; Potency, µM (top dose mostly 114 µM), inactives show top-dose activity change, negative = inhibition, most hits filed as inhibitors; 4.4% of 360,000 active; further: on the % scale 0 is the no-effect control and ±100 the full control effect; nearly all actives have a fitted effect of over 60% in size
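Inhibition is scored as reduced AlphaScreen emission. The BAZ2B/b-H3(5-23)K14Ac complex (50 nM each) in PBS pH 7.4, 0.01% Tween-20 meets compound (up to 110 uM) for 30 min at RT before bead addition.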
HP1b binding inh = inhibitors of HP1-beta chromodomain binding to methylated histone tails; AlphaScreen HP1-beta / biotin-H3K9me3 peptide binding; P83916; Potency, µM (highest dose often 114 µM), for inactives: at the top dose activity change, negative = inhibition, usual class: inhibitors; 0.56% of 390,000 active; AID 540317; further: nearly all actives have a fitted effect of over 70% in size
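HP1-beta protein (50 nM final) preincubated 30 min at room temperature with biotinylated H3(1-18)K9me3 peptide (50 nM) in PBS pH 7.4, 0.01% Tween-20, then compound added for 30 min. AlphaScreen streptavidin donor/nickel chelate acceptor beads (10 ug/mL final), 30 min dark, luminescence read.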
G9a block = inhibitors of human histone lysine methyltransferase G9a. AID 504332. Potency, µM (series often up to 102 µM), for the others: at the top dose activity, negative = inhibition, usual class: inhibitors. 8.8% of 350,000 active. G9a H3K9 monomethylation, AlphaScreen, 2 h. Q96KQ7; further: on the % scale 0 is the no-effect control and ±100 the full control effect; nearly all actives have a fitted effect of over 75% in size
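Readings reflect AlphaScreen signal from monomethyl-H3K9 antibody detection. HMT at 20 nM; substrate b-H3K9 500 nM; cofactor SAM 20 uM; 2 h RT reaction; compounds tested as titrations in qHTS with 15 min preincubation.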
Numbers without * were called inactive; [ ] = another dose, or the depositor's remark. Only some compounds are listed: those with a hit (about 10% of all), similar ones and a draw of the others. The call rests on the fitted dose curve; in most records, active means well fitted curve in the direction sought with a large enough effect; inconclusive means small, poorly fitted or top-dose-only effect, or another doubt; inactive means no such curve, though single readings can be large; an effect the other way counts as inactive or inconclusive. Potency means the concentration at half of the fitted maximal effect.

`CCOc1ccc(CCNC(=O)/C=C/c2ccco2)cc1OCC` gave GLS inh 0%, JMJD2A Tudor inh -34%, BAZ2B inh inconclusive, HP1b binding inh 5% and G9a block 35µM*.
Screening Cc1c(Br)c(=O)oc2c(C)c(O)ccc12 returned L3MBTL1 inh -5%, GLS inh 1%, JMJD2A Tudor inh -6%[57.1 µM], BAZ2B inh 11%, HP1b binding inh 62% and G9a block 21%[59 µM].
COc1cccc(NC(=O)c2ccc3c(O)c(S(=O)(=O)c4ccccc4)c(=O)[nH]c3c2)c1 was read as GLS inh 17%, JMJD2A Tudor inh 45µM*, BAZ2B inh -9%, HP1b binding inh -16% and G9a block 14%[59 µM].
Screening O=C(CCS(=O)(=O)c1cc(Br)cc2c1N(C(=O)C1CC1)CC2)NCc1ccc(Cl)cc1 returned GLS inh 0%, JMJD2A Tudor inh -15%, BAZ2B inh 2%, HP1b binding inh 21% and G9a block 2%[59 µM].
For N#Cc1ccc(Oc2ccc(NC(=O)C3CC=CCC3C(=O)O)cc2)cc1 (stereo not given) the results were L3MBTL1 inh 2%, GLS inh -7%, JMJD2A Tudor inh -13%, BAZ2B inh 2%, HP1b binding inh 34% and G9a block 12%.
Screening COc1ccc(-c2onc(C)c2C)cc1S(=O)(=O)Nc1cc(Cl)ccc1C returned GLS inh 8%, JMJD2A Tudor inh -19%, BAZ2B inh -1%, HP1b binding inh 28% and G9a block -19%[59 µM].
Screening CCOc1ccc2c(c1)NC(c1ccc(OCC)c(OCC)c1)=NC(c1ccc(F)cc1)=N2 returned GLS inh 2%, JMJD2A Tudor inh 25µM*, BAZ2B inh inconclusive, HP1b binding inh inconclusive and G9a block 11µM*.
For COc1ccccc1NCc1cccn1-c1nnc(N2CCCCCC2)s1 the results were GLS inh -4%, JMJD2A Tudor inh 45µM*, BAZ2B inh -2%[57.1 µM], HP1b binding inh -13% and G9a block inconclusive.
`COc1ccc(-c2cc(-c3n[nH]c(=S)n3-c3ccccc3Cl)[nH]n2)cc1` gave L3MBTL1 inh -17%, GLS inh -21%, JMJD2A Tudor inh -20%, BAZ2B inh -35%, HP1b binding inh 20% and G9a block 7.9µM*.
For Cc1ccc(-c2nnc(Nc3ccc(Cl)cc3)c3ccccc23)cc1S(=O)(=O)N1CCOCC1 the results were GLS inh 0%, JMJD2A Tudor inh -23%, BAZ2B inh 4%, HP1b binding inh 18% and G9a block -28%[59 µM].
`O=[N+]([O-])c1cccc(/C=N/N=C\c2ccccc2)c1` gave L3MBTL1 inh -2%, GLS inh 7%, JMJD2A Tudor inh -29%, BAZ2B inh -37%, HP1b binding inh 34% and G9a block 39%.
For C#CCOCCOCCOCCNc1nc(N2CCN(C(=O)C([C@@H](C)O)n3cc([C@@H](N)CCCCN)nn3)CC2)nc(N2CCN(C(=O)[C@H](CC(N)=O)n3cc(C(N)[C@@H](C)CC)nn3)CC2)n1 (stereo not given in full) the results were L3MBTL1 inh -2%, GLS inh -5%, JMJD2A Tudor inh inconclusive and HP1b binding inh 32%.
For COc1ccc(C2CC(=O)c3c([nH]c(C(=O)OC4CCCCCC4)c3C)C2)cc1OC (stereo not given) the results were GLS inh 1%, JMJD2A Tudor inh -9%, BAZ2B inh -1%, HP1b binding inh 18% and G9a block 6%[59 µM].
Screening Cc1c(Cc2ccc3c(c2)OCO3)sc(NC(=O)C2CC2)c1C(N)=O returned GLS inh 5%, JMJD2A Tudor inh inconclusive, BAZ2B inh -33%, HP1b binding inh -23% and G9a block 3.5µM*.
`Cc1ccc(S(=O)(=O)Nc2cc3c(cc2N2CCOCC2)n(C)c(=O)c(=O)n3C)cc1` gave GLS inh 0%, JMJD2A Tudor inh -2%, BAZ2B inh -22%, HP1b binding inh 52% and G9a block inconclusive.
Screening CCOC(=O)c1ccc2ncc(C(=O)OCC)c(Nc3ccc(N4CCOCC4)cc3)c2c1 returned L3MBTL1 inh inconclusive, GLS inh 3%, JMJD2A Tudor inh 40µM*, BAZ2B inh 14µM*, HP1b binding inh inconclusive and G9a block inconclusive.
Screening COc1ccc(C2C(C#N)=C(N)Oc3c2sc2nc(C)cc(C)c32)cc1 (stereo not given) returned GLS inh inconclusive, JMJD2A Tudor inh -18%, BAZ2B inh -36%, HP1b binding inh 17% and G9a block 11µM*.
COc1ccc(NC(=O)c2c(C)oc3ccc(O)c(CN4CCOCC4)c23)cc1 was read as GLS inh 19%, JMJD2A Tudor inh -13%, BAZ2B inh -11%, HP1b binding inh 29% and G9a block -4%[59 µM].
Screening CCCCn1c(N)c(N(CCC(C)C)C(=O)C2CCCN(C(=O)c3ccc(Cl)cc3)C2)c(=O)[nH]c1=O (stereo not given) returned L3MBTL1 inh -3%, GLS inh 2%, JMJD2A Tudor inh inconclusive, BAZ2B inh 11%, HP1b binding inh 37% and G9a block 40µM*.
`CCc1cccc(NC(=O)Cn2cc(C(=O)c3ccncc3)c(=O)c3cc(C)c(C)cc32)c1` gave GLS inh -13%, JMJD2A Tudor inh inconclusive, BAZ2B inh -12%, HP1b binding inh 23%[57 µM] and G9a block -2%[59 µM].
Cc1nnc(NC(=O)c2ccc(S(=O)(=O)N3CCc4ccccc4C3)cc2)o1 was read as L3MBTL1 inh 46%, GLS inh 4%, JMJD2A Tudor inh -30%, BAZ2B inh 79µM*, HP1b binding inh 39% and G9a block -25%.
Screening O=S1(=O)N=C(Oc2ccccc2Cl)c2ccccc21 returned JMJD2A Tudor inh 112µM*.
Screening COc1ccc2c(c1)-c1nc(/N=C/c3cccc(OC)c3O)sc1CC2 returned L3MBTL1 inh -2%, GLS inh 17%, JMJD2A Tudor inh inconclusive, BAZ2B inh 50µM*, HP1b binding inh inconclusive and G9a block 18µM*.
`Cc1ccc(-c2nnc(Nc3ccc(C(=O)N(C)C)cc3)c3ccccc23)cc1S(=O)(=O)N(C)C` gave GLS inh 2%, JMJD2A Tudor inh -21%, BAZ2B inh 0%, HP1b binding inh 27% and G9a block 1%[59 µM].
Screening Cc1cccc(N2CCN(C3(c4ccccc4)C(=O)c4ccccc4C3=O)CC2C)c1 (stereo not given) returned GLS inh 5%, JMJD2A Tudor inh inconclusive, BAZ2B inh 8.9µM*, HP1b binding inh inconclusive and G9a block 8.9µM*.
Screening O=C(CCCCCn1c(=S)[nH]c2ccccc2c1=O)N1CCOCC1 returned L3MBTL1 inh -4%, JMJD2A Tudor inh 28%, BAZ2B inh -36%[57.1 µM], HP1b binding inh 44% and G9a block 35µM*.
`CCOc1ccccc1-c1nnc2n1N=C(c1ccc(OC)c(OC)c1)CS2` gave JMJD2A Tudor inh -30%.
